Screening results from PubChem BioAssay.
Giardia FBPA inh: blocks Giardia fructose-bisphosphate aldolase activity; A8B2U2; Potency, µM (doses to about 59.6 µM), for inactives: at the top dose activity, negative = inhibition, hits mostly inhibitors; purified Giardia FBPA; AID 2451; actives 0.71% (n = 290,000); note: potency is the fitted concentration of half-maximal effect; % is set by controls: 0 for no effect and ±100 for the full control effect; nearly all actives have a fitted effect of over 55% in size
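Giardia FBPA (40 nM reagent) was preincubated 10 min at RT with compound (up to 57.5 uM final), then substrate plus GAPDH/TPI/NAD/arsenate coupling system with diaphorase/resazurin was added; resorufin fluorescence (525/598 nm) was read after 20 min.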
TbPYK inhibitor: inhibitors of Trypanosoma brucei pyruvate kinase. TbPYK enzyme, Kinase-Glo Plus ATP luminescence, 45 min. Q57TT1. Potency, µM (series often up to 76.8 µM), for the others: top-dose activity, negative = inhibition, most hits filed as inhibitors. AID 624173. actives 0.12% (n = 410,000); note: potency is the fitted concentration of half-maximal effect; % is set by controls: 0 for no effect and ±100 for the full control effect; nearly all actives have a fitted effect of over 50% in size
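Luminescent Kinase-Glo Plus end-point after 45 min room-temperature reaction of T. brucei pyruvate kinase started with 130 uM ADP (final). Buffer TEA 50 mM pH 7.2 with KCl, MgCl2, BSA, Tween-20; titration-based qHTS with fitted concentration-effect curves.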
CHX counter: counter-screen for Shiga toxin inhibitors: cycloheximide protein synthesis inhibition; actives 12% (n = 300,000); max response, %; cell reporter, cycloheximide protein synthesis inhibition counterscreen; in the data active = max response mostly above about 13%, no sharp cut-off; inactive = mostly below about 14%; note: read at 38.3 µM for the half of the compounds with a filed dose; 0% is about no effect
Shiga toxin inh: blocks Shiga toxin action in Vero cells | actives 9.2% (n = 290,000) | inhibition, % at 38.7 µM | Vero cells, Shiga toxin protein synthesis inhibition reporter; in the data active = inhibition mostly above about 28%, no sharp cut-off; inactive = mostly below about 43%; note: 0% is about no effect
LmPK inhibitor: LmPK (Leishmania mexicana) enzyme inhibition | purified LmPK, Kinase-Glo ATP luminescence, 1 h | AID 1721 | Q27686 | Potency, µM (series often up to 57.5 µM), without a hit: at the top dose activity change, negative = inhibition, actives largely listed as inhibitors | actives 0.37% (n = 290,000); note: potency is the fitted concentration of half-maximal effect; % is set by controls: 0 for no effect and ±100 for the full control effect
Target sequence (Q27686 whole entry, looked up): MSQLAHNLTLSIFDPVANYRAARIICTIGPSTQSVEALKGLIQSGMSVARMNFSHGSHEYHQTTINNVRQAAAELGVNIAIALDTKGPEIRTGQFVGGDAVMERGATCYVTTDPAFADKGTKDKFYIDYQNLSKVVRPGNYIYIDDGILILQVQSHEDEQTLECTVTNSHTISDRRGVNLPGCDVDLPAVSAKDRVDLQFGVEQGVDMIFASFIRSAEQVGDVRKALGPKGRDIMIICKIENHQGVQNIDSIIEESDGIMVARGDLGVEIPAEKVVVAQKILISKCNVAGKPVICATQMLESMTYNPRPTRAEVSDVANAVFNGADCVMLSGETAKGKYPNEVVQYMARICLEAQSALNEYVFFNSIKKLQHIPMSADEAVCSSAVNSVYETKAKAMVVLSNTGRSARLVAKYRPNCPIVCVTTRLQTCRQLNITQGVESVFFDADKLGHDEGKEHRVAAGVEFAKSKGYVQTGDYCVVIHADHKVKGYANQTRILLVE
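Purified LmPK (0.1 nM) with 0.5 mM PEP and 0.1 mM ADP in imidazole buffer pH 7.2 with MgCl2/KCl, 1 h at room temperature. ATP formed was read by luciferase luminescence and normalized to no-enzyme and uninhibited controls.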
RE007 growth inh: less growth of the S. pombe RE007 Vpr strain. S. pombe RE007 Vpr strain, BacTiter-Glo ATP luminescence, 24 h. Potency, µM (highest dose often 92.2 µM), without a hit: at the top dose activity change, negative = less growth, usual class: inhibitors. actives 0.21% (n = 360,000). AID 651644; active = well fitted falling curve with a large enough effect; inconclusive = small, poorly fitted or top-dose-only effect; inactive = no such curve, though single readings can be large or run the other way; note: potency is the fitted concentration of half-maximal effect; % is set by controls: 0 for no effect and ±100 for the full control effect; nearly all actives have a fitted effect of over 50% in size
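Fission yeast strain RE007, carrying one chromosomally integrated HIV-1 vpr copy, was seeded at OD 0.01 in PMG+AL medium with 23 nL pinned compound. After 24 h at 30 °C and 99% humidity, viability was read by BacTiter-Glo luminescence.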
An asterisk follows results filed as active; ? = inconclusive; . = not tested or not shown; [ ] = dose if it differs, or a comment. This excerpt belongs to a sample that is enriched for hits. Unless noted, calls come from the whole dose curve; as a rule, active = well fitted curve in the direction sought with a large enough effect; inconclusive = small, poorly fitted or top-dose-only effect, or another doubt; inactive = no such curve, though single readings can be large; an effect the other way counts as inactive or inconclusive.

SMILES	Giardia FBPA inh	TbPYK inhibitor	CHX counter	Shiga toxin inh	LmPK inhibitor	RE007 growth inh
COC(=O)CSc1nc2cc3c(cc2cc1C#N)OCO3	2%	4%	38*	90*	-2%	0%
Cc1ccc2c(c1)-c1onc(C(=O)N3CCN(c4ccc(Cl)cc4)CC3)c1CO2	.	7%	.	.	.	.
COc1cc(CO)ccc1OCC(=O)N1CCc2ccccc21	2%	-1%	19*	24*	-1%	3%
Cc1ccc(F)c(S(=O)(=O)NC(=O)C2(C)CCN2C(=O)Cc2ccc(-c3ccccc3)cc2)c1 (configuration not stated)	.	-4%	.	.	.	25%[18.4 µM]
CC(=O)Nc1ccc(C(=O)N/N=C/c2ccccc2OCc2ccccc2)cc1	8%	1%	2	21	6%	-12%
O=C(Cc1cc(=O)[nH][nH]1)N/N=C/C(Cl)=C/c1ccccc1	7%	8%	-1	-10	1%	-5%
COc1cccc(CNc2nc3nc(C)c(Cl)c(=O)n3[nH]2)c1	-8%	3%	4	4	1%	2%
Clc1ccc(-c2csc(N/N=C\c3cccnc3)n2)cc1	-5%	-9%	28*	11	-2%	16%
Cc1ccc2nc3c(cc2c1)CN(Cc1ccco1)C(=NCC1CCCO1)S3 (configuration not stated)	3%	-2%	-1	-5	1%	-7%
O=C(N/N=C/c1ccccc1OCc1ccccc1)c1cccnc1	2%	3%	13*	8	0%	-14%
CC(C)c1ccc(S(=O)(=O)/N=C2/C=CC(=O)c3ccccc32)cc1	14µM*	.	15	6	-15%	.
OC(c1ccc(F)cc1)c1nc(-c2ccncc2)cs1 (configuration not stated)	.	-6%	.	.	.	-12%[18.4 µM]
Cc1ccc(-c2cn3c(=S)[nH]nc3s2)cc1	-9%	?	-2	-9	2.2µM*	4%
CC(C)(C)C1c2[nH]c3ccccc3c2CCN1Cc1cccc(OCCO)c1 (configuration not stated)	0%	-3%	11*	37	-7%	11%
COC(=O)c1c(NC(=O)C2SC(=NC3CCCCC3)C(C(N)=O)=C2N)sc2c1CCCC2 (configuration not stated)	-1%	-7%	-7	-17	3%	4%
Cc1cc(NC(=O)CSC2=NS(=O)(=O)c3ccccc3N2)no1	.	-9%	.	.	.	9%
CCNc1nc(N)nc(-c2cc(Cl)ccc2O)n1	1%	-2%	49*	56*	-1%	-2%
Nc1nc2c(s1)CCCCCCCCCC2	-9%	2%	-1	2	3%	-6%
O=[N+]([O-])c1ccccc1OCc1nc(-c2cccs2)no1	-7%	-1%	61*	179*	-13%	?
Clc1nccnc1N/N=C/c1ccc(Br)cc1	?	?	40*	40*	18µM*	-27%
CC(=O)N1CCC2(CCCN(C(=O)Nc3cccc(F)c3)C2)CC1	1%	0%	.	.	.	.
CN1CCN(C(=O)c2ccc(-c3cnc4cccnn34)cc2)CC1	.	2%	.	.	.	-7%
CCOC(=O)c1cc2c(=O)n3ccccc3nc2n(Cc2ccco2)c1=NC(=O)c1c(F)cccc1Cl	.	-1%	.	.	.	.
CCn1c(C)nc2cc(C(=O)N/N=C/c3ccccc3C)ccc21	1%	1%	41*	133*	-2%	3%
Cc1ccc2c(c1)cc1c(=O)n(Cc3ccccc3Cl)nc(C)n12	.	-5%	.	.	.	.
O=[N+]([O-])c1nn(-c2ccc3c(c2)OCCO3)n(O)c1=Nc1ccccc1	?	-14%	142*	168*	0%	8%
Cc1ccc(C)n1-n1c(C)nc2sc(-c3ccccc3)cc2c1=O	6%	5%	45*	73*	-8%	-31%
OCCn1c(-c2ccc(F)cc2)csc1=Nc1ccccc1	9%	-22%	22*	71*	6%	-18%
COc1ccc(/C=N/NC(=O)CN2CCSCC2)cc1C	-22%	0%	18*	26	-2%	3%
N#Cc1cnc(SCCc2ccccc2)nc1N	-7%	-8%	24*	39*	-9%	-22%
